The values below come from PubChem BioAssay (NCATS).

Results filed as inconclusive are left out. Active and inactive are the calls of the source. Unless noted, calls follow the shape of the dose curve; as a rule, active = well fitted curve in the direction sought with a large enough effect; inconclusive = small, poorly fitted or top-dose-only effect, or another doubt; inactive = no such curve, though single readings can be large; an effect the other way counts as inactive or inconclusive.

The nature of experiment [1]: qHTS for Inhibitors of the Functional Ribonucleoprotein Complex (vRNP) of Lassa (LASV) Arenavirus: LASV Primary Screen - GLuc reporter signal (AID 1347082; calls by dose curve; tested in HEK293 reporter line; also: series mostly up to about 57 µM; nearly all actives have a fitted effect of over 60% in size).
A short description of experiment [2]: qHTS for Inhibitors of the Functional Ribonucleoprotein Complex (vRNP) of Lassa (LASV) Arenavirus: Viability assay - alamar blue signal for LASV Primary Screen (AID 1347083; calls by dose curve; tested in HEK293 reporter line; also: series mostly up to about 57 µM; nearly all actives have a fitted effect of over 80% in size).
Experiment [3] can be described thus: qHTS for Inhibitors of the Functional Ribonucleoprotein Complex (vRNP) of Lymphocytic Choriomeningitis Arenaviruses (LCMV): Viability assay - alamar blue signal for LCMV Primary Screen (AID 1347085; calls by dose curve; tested in HEK293 reporter line; also: series mostly up to about 57 µM; nearly all actives have a fitted effect of over 80% in size).
The target in experiment [4] is Nucleoprotein (Lymphocytic choriomeningitis virus (strain Armstrong)) (UniProt P09992). The experiment can be described thus: qHTS for Inhibitors of the Functional Ribonucleoprotein Complex (vRNP) of Lymphocytic Choriomeningitis Arenaviruses (LCMV): LCMV Primary Screen - GLuc reporter signal (AID 1347086; calls by dose curve; also: series mostly up to about 57 µM; nearly all actives have a fitted effect of over 70% in size).
The nature of experiment [5]: qHTS of pediatric cancer cell lines to identify multiple opportunities for drug repurposing: Primary screen for TC32 cells (AID 1347089). Also: nearly all actives have a fitted effect of over 60% in size. Also: potency is read from the fitted curve at half-maximal effect. An outline of the steps: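 Measured quantity: luminescence from CellTiter-Glo, reflecting metabolically active TC32 cells following 48 h of compound. Curves came straight from multi-point titrations, with 8 or 11 points in primary and 11 in confirmatory screening.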

A short description of experiment [6]: qHTS of pediatric cancer cell lines to identify multiple opportunities for drug repurposing: Primary screen for DAOY cells (AID 1347090). Also: series mostly up to about 46 µM; nearly all actives have a fitted effect of over 55% in size. An outline of the steps:
(§1)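 Cell viability, CellTiter-Glo luminescence; 500-1,000 cells/well, 8- or 11-point titration, 48 h compound exposure at 37 degrees C, 5% CO2. Controls: DMSO neutral, bortezomib 2.3 µM final as positive.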

Experiment [7] in a line: qHTS of pediatric cancer cell lines to identify multiple opportunities for drug repurposing: Primary screen for SK-N-MC cells (AID 1347093). Also: potency is read from the fitted curve at half-maximal effect. The gist of the method: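 Metabolically active cells were quantified by ATP-dependent luminescence (CellTiter-Glo, 15 min at room temperature) following 48 h treatment. Cells had been plated at 500-1,000 per well and settled for 5 h beforehand.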

Experiment [8] can be described thus: qHTS of pediatric cancer cell lines to identify multiple opportunities for drug repurposing: Primary screen for BT-37 cells (AID 1347094). Also: potency is read from the fitted curve at half-maximal effect. An outline of the steps:
(§2)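 CRCs from 8- or 11-point titrations (lowest final 0.59 nM NPC, 0.78 nM MIPE). Cell viability: CellTiter-Glo after 48 h incubation, 15 min room-temperature development, luminescence imaging.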

Experiment [9] can be described thus: qHTS of pediatric cancer cell lines to identify multiple opportunities for drug repurposing: Primary screen for NB-EBc1 cells (AID 1347095). Also: potency is read from the fitted curve at half-maximal effect. An outline of the steps:
as §2

Experiment [10] is described as follows: qHTS of pediatric cancer cell lines to identify multiple opportunities for drug repurposing: Primary screen for U-2 OS cells (AID 1347096). Also: nearly all actives have a fitted effect of over 50% in size. An outline of the steps: (§3)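 Cells (500-1,000/well) rested 5 h, then received compounds for 48 h; metabolically active cells were measured by CellTiter-Glo luminescence. Final concentrations spanned up to 46 µM (MIPE, 11-point) or 0.59 nM-46 µM (NPC, 8-point) in primary screens, 11-point in follow-ups.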

Experiment [11] can be described thus: qHTS of pediatric cancer cell lines to identify multiple opportunities for drug repurposing: Primary screen for Saos-2 cells (AID 1347097). Also: nearly all actives have a fitted effect of over 40% in size. Also: potency is read from the fitted curve at half-maximal effect. The gist of the method:
as §2

Experiment [12] in a line: qHTS of pediatric cancer cell lines to identify multiple opportunities for drug repurposing: Primary screen for NB1643 cells (AID 1347099). Also: nearly all actives have a fitted effect of over 50% in size. Also: potency is read from the fitted curve at half-maximal effect. An outline of the steps:
as §2

The nature of experiment [13]: qHTS of pediatric cancer cell lines to identify multiple opportunities for drug repurposing: Primary screen for LAN-5 cells (AID 1347100). Also: potency is read from the fitted curve at half-maximal effect. The gist of the method: as §3
Experiment [14] can be described thus: qHTS of pediatric cancer cell lines to identify multiple opportunities for drug repurposing: Primary screen for SJ-GBM2 cells (AID 1347091). Also: potency is read from the fitted curve at half-maximal effect. An outline of the steps:
as §1

Experiment [15] can be described thus: qHTS of pediatric cancer cell lines to identify multiple opportunities for drug repurposing: Primary screen for A673 cells (AID 1347092). Also: nearly all actives have a fitted effect of over 45% in size. Also: potency is read from the fitted curve at half-maximal effect. An outline of the steps:
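Cells are plated, rested 5 h, dosed by pintool, incubated 48 h, then lysed with CellTiter-Glo and read by luminescence. DMSO is the neutral control; bortezomib at 2.3 uM final is the positive control.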

The nature of experiment [16]: qHTS of pediatric cancer cell lines to identify multiple opportunities for drug repurposing: Primary screen for SK-N-SH cells (AID 1347098). Also: nearly all actives have a fitted effect of over 65% in size. Also: potency is read from the fitted curve at half-maximal effect. The gist of the method:
as §3

Sequence of Nucleoprotein (Lymphocytic choriomeningitis virus (strain Armstrong)) (P09992 whole entry, looked up): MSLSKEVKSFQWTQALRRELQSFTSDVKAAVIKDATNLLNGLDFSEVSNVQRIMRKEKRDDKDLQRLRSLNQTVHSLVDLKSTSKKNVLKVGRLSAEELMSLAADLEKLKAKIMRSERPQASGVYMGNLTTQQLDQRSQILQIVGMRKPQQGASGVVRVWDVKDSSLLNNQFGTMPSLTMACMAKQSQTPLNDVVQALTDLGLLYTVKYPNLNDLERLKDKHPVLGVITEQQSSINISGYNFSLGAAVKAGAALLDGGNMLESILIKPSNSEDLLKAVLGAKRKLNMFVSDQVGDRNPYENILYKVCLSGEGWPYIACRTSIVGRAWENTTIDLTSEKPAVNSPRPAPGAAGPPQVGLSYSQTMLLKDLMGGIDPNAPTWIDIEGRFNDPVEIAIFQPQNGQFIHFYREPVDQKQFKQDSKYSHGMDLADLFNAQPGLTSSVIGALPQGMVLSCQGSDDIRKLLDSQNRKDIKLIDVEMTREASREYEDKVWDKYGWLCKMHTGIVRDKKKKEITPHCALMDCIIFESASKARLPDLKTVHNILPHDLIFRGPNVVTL

Take `CC1COC2(c3ccccc3Cl)c3cc(Cl)ccc3NC(=O)CN12` (centres undefined): the Potency entry in experiment [1], in experiment [2], in experiment [3], in experiment [4], in [5] and in [6] was “inactive” throughout. For the same compound, the Potency result in experiment [7], in [8], in experiment [9], in experiment [10], in experiment [11] and in experiment [12] was “inactive” each time. In addition, the Potency in experiment [13] was 6680 nM (active).
Regarding `COc1cc(C[C@@H](C)N)c(OC)cc1C`, the Potency result in [1], in experiment [2], in experiment [3], in experiment [4], in [5] and in experiment [14] was “inactive” throughout. The Potency result in experiment [15], in experiment [7], in [10], in experiment [11], in experiment [16] and in experiment [12] was “inactive” each time. The Potency result in experiment [13] was “inactive”.
For `CCCC(C)C1(CC)C(=O)N=C(S)NC1=O` (centres undefined), the Potency result in experiment [1], in experiment [2], in experiment [3], in experiment [4], in [5] and in [14] was “inactive” throughout. The Potency entry in experiment [15], in [7], in [8], in experiment [9], in [10] and in [11] was “inactive” in each case. The Potency entry in experiment [16], in [12] and in [13] was “inactive” each time.
In the case of `CC#C[C@]1(O)CC[C@H]2[C@@H]3C[C@H](C)C4=CC(=O)CC[C@]4(C)[C@H]3CC[C@@]21C`, the Potency entry in experiment [1], in [2], in experiment [3], in experiment [4], in experiment [5] and in experiment [6] was “inactive” in each case. Also, the Potency entry in experiment [15], in [11] and in experiment [16] was “inactive” each time. The Potency in experiment [7] is 23700 nM (active).
Take `CC1=C2[C@H]3OC(=O)[C@@H](C)[C@@H]3CC[C@@]2(C)C=CC1=O`: the Potency entry in [1], in [2], in [3], in [4], in experiment [5] and in experiment [14] was “inactive” each time. Besides, the Potency result in experiment [15], in [7], in experiment [8], in experiment [9], in experiment [16] and in experiment [12] was “inactive” in each case. In addition, in experiment [13], the Potency entry is “inactive”.
As to `C[C@@H]1O[C@@H](O[C@@H]2C=C3CC[C@@H]4[C@H](CC[C@]5(C)[C@@H](c6ccc(=O)oc6)CC[C@]45O)[C@@]3(C)CC2)[C@H](O)[C@H](O)[C@H]1O`, the Potency result in experiment [1], in experiment [2], in [3] and in experiment [4] was “inactive” in each case. Further, the Potency was 3.3 nM (active) in experiment [5]; 6.7 nM (active) in experiment [14]; 2.7 nM (active) in experiment [15]; 1 nM (active) in experiment [7]; 2.5 nM (active) in experiment [8]; 11.9 nM (active) in [9]. Also, the Potency is 3.8 nM (active) in [11], 68.7 nM (active) in experiment [16], 6.7 nM (active) in [12] and 10.6 nM (active) in experiment [13].
With `ClC1=C(Cl)C2(Cl)C(CBr)CC1(Cl)C2(Cl)Cl` (centres undefined), the Potency result in experiment [1], in experiment [2], in experiment [3], in experiment [4], in experiment [5] and in experiment [14] was “inactive” in each case. For the same compound, the Potency entry in [7], in experiment [8], in experiment [9], in experiment [10], in [11] and in experiment [16] was “inactive” each time. Also, the Potency result in [12] and in experiment [13] was “inactive” each time.
On to `CC(C(O)c1ccccc1)N(C)C/C=C/c1ccccc1` (centres undefined), for which the Potency result in experiment [1], in experiment [2], in experiment [3], in experiment [4], in [5] and in experiment [14] was “inactive” in each case. The Potency result in [15], in experiment [7], in experiment [8], in experiment [9], in [11] and in experiment [12] was “inactive” in each case. The Potency result in experiment [13] is “inactive”.
With `C=CC[C@]1(O)CC[C@H]2[C@@H]3CCC4=CC(=O)CCC4=C3C=C[C@@]21C`, the Potency result in experiment [1], in experiment [2], in experiment [3], in experiment [4], in [5] and in [6] was “inactive” in each case. For the same compound, the Potency entry in [14], in experiment [9], in [10], in experiment [11], in experiment [16] and in [13] was “inactive” each time.
`CC(Cc1ccccc1)NCc1ccccc1Cl` (centres undefined): the Potency entry in [1], in experiment [2], in experiment [3], in [4], in experiment [5] and in [6] was “inactive” in each case. Further, the Potency result in experiment [14], in [8], in experiment [9], in experiment [16], in [12] and in [13] was “inactive” in each case.
